Results reported in PubChem BioAssay (NCI).
Where “and” joins values, the source holds several entries; their conditions need not be identical. Identical values can stand only once. The panel holds about 83,000 compounds, 20% with a hit somewhere; the sample as a whole holds those more often.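 Results are percent growth after 48 hours of single-concentration exposure. 100 means growth as in untreated cells, lower positive values show inhibition; negative values down to -100 show cell death.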 Calls of active or inactive are those of the source. Where a SMILES comes first, the peptide text is derived from it. The star is where a group is joined. Trt = c1ccc(C(c2ccccc2)(c2ccccc2)*)cc1; Cbz = O=C(OCc1ccccc1)*

Tested on: HCT-15 colon
Test: NCI-60 one-dose screen, 48 h (100 = growth as untreated, 0 = no growth, -100 = all killed)
Details: 10 µM
Procedure: Growth inhibition of the HCT-15 human tumor cell line is measured as a screen for anti-cancer activity. Cells are grown in 96 well plates and exposed to the test compound for 48 hours. Compounds are tested at a single concentration, which is 10^-5 M for most compounds. The reported endpoint is percent growth (GI% or GIPRCNT), where numbers from 0 - 100% represent growth inhibition, and numbers from -100% - 0 represent cell death. For example, a value of 40 represents 60% growth inhibition. A value of 0 means no net growth occurred over the course of the experiment. A value of -40 indicates 40% of cells at the beginning of the experiment died by the end of the experiment. A value of -100 means all cells are dead at the end of the experiment.
NCI-60 Human Tumor Cell Lines Screen was performed using the standard one-dose NCI protocol, which is described in more detail at https://dtp.cancer.gov/discovery_development/nci-60/default.htm.
Compounds with GIPRCNT values below 10 were considered active. Activity score was based on GIPRCNT using the following formula: […]
Score is 0 for GIPRCNT values of 100 or above, 50 for GIPRCNT values of 0, and 100 for GIPRCNT values of -100.

Question: How did the growth turn out when COc1ccc(-c2cscc2N)cc1 was run?
Answer: 63.1% (inactive)

Question: For CN(C)C(=O)c1ccc(SC(=S)NCc2ccccc2)cc1, which growth is on record?
Answer: 92.2% (inactive)

Same assay, conditions: 10 µM unless noted

Question: For Oc1c(Br)cc(Cl)cc1C(c1cc(Cl)cc(Br)c1O)C(Cl)(Cl)Cl, which growth is on record?
Answer: 17.2% (inactive)

Question: NC1=CC(=O)c2ccccc2C1=O was tested. Which growth did it give?
Answer: 61.5% (inactive)

Question: c1ccc2c(c1)Nc1cc3ccccc3cc1N2 was tested. Which growth did it give?
Answer: 17.5% (inactive)

Question: Which growth does the source give for CCOc1ccc(-c2nc3ccc(-c4nc5ccc(N6CCN(C)CC6)cc5[nH]4)cc3[nH]2)cc1 here?
Answer: 23.7% (inactive)

Question: How did the growth turn out when Oc1c(Br)c(Br)c(O)c(Br)c1Br was run?
Answer: 11% (inactive)

Question: How did the growth turn out when CCC(c1cccc(O)c1)C(CC)c1cccc(O)c1 (stereo not given) was run?
Answer: 49% (inactive)

Question: For S=C(NCCNC(=S)[S][Sn]([c]1ccccc1)([c]1ccccc1)[c]1ccccc1)[S][Sn]([c]1ccccc1)([c]1ccccc1)[c]1ccccc1, which growth is on record?
Answer: -73.8% (active)

Question: Which growth does the source give for O=[N+]([O-])c1ccc(N=Nc2ccc(O)cc2O)cc1 here?
Answer: 36.9% (inactive)

Question: How did the growth turn out when COC(=O)C(CSC(c1ccccc1)(c1ccccc1)c1ccccc1)NC(=O)C(CC(N)=O)NC(=O)OCc1ccccc1 (stereo not drawn) (Cbz-Asn-Cys(Trt)-OMe; configuration not given here) was run?
Answer: 13.7% (inactive)

Question: With O=C(Oc1cccc2cccnc12)c1ccccc1 as the compound, how does the growth read?
Answer: 77.6% (inactive) and 101% (inactive)

Question: With CCN(CC)CCOc1ccc(-c2nc3cc(Cl)ccc3s2)cc1 as the compound, how does the growth read?
Answer: -71.9% (active)

Question: With N#Cc1ccc([N+](=O)[O-])o1 as the compound, how does the growth read?
Answer: 104% (inactive)

Question: For Cc1cc(N)c2ccccc2[n+]1CCCCCCCCCC[n+]1c(C)cc(N)c2ccccc21, which growth is on record?
Answer: 26.2% (inactive) and 42.4% (inactive)

Question: With CCCCCCCCCCCCCCNCc1ccccc1 as the compound, how does the growth read?
Answer: 45.6% (inactive)

Question: CC(=O)C(=Cc1ccc(C=C(C(C)=O)C(C)=O)cc1)C(C)=O was tested. Which growth did it give?
Answer: -32.7% (active)

Question: Which growth does the source give for CNc1ccc(N)cc1 here?
Answer: 109% (inactive)

Question: Which growth does the source give for COc1ccc(N=N/N=c2\sc3cc(OC)ccc3n2C)cc1 here?
Answer: 98.9% (inactive)

Question: Which growth does the source give for CCOC(=O)/C=C/c1ccc([N+](=O)[O-])o1 here?
Answer: -3.85% (active)

Question: For CC1OC2CC(=O)OC2C2=C1C(=O)c1c(O)cccc1C2=O (stereo not given), which growth is on record?
Answer: -76.6% (active)

Question: C[n+]1c(/C=C/c2ccc([N+](=O)[O-])cc2)ccc2ccccc21 was tested. Which growth did it give?
Answer: 98.6% (inactive)

Question: CCC(CCCN(CC)CCc1ccccc1)OC(=O)c1cc(OC)c(OC)c(OC)c1 (stereo not given) was tested. Which growth did it give?
Answer: 89.8% (inactive)

Question: How did the growth turn out when Nc1nc(N)c2c(ccc3c2ccn3Cc2cccc([N+](=O)[O-])c2)n1 was run?
Answer: -84.6% (active)

Question: How did the growth turn out when CC1OC(OC2C(OC3CCC4(C)C(CCC5(C)C4CC=C4C6CC(C)(C)CCC6(CO)C(O)CC45C)C3(C)C)OC(C(=O)O)C(OC3OC(COC4OC(CO)C(O)C(O)C4O)C(O)C(O)C3O)C2O)C(O)C(O)C1O (stereo not given) was run?
Answer: -47.8% (active)

Question: With CCC1OC(OC)C=CC1=O (stereo not given) as the compound, how does the growth read?
Answer: 109% (inactive)

Question: O=C(/C=C/c1cccc(Cl)c1)c1ccccc1 was tested. Which growth did it give?
Answer: 56.7% (inactive) and 62.8% (inactive)

Question: Which growth does the source give for N#CC1C(=O)SC2c3ccccc3C(=O)c3ccccc3C12 (stereo not given) here?
Answer: 111% (inactive)

Question: How did the growth turn out when Cc1c2ccccc2c(C)c2c1ccc1ccccc12 was run?
Answer: 90.3% (inactive)

Question: For Cc1ccc2nc(-[n+]3cc4ccccc4cc3C)ccc2c1, which growth is on record?
Answer: 104% (inactive)

Question: With CN(C)CCOc1ccc2c(c1)C(=O)/C(=C\c1ncc([N+](=O)[O-])n1C)C2 as the compound, how does the growth read?
Answer: -10.2% (active)

Question: For N#CSCC(=O)c1ccc(Cl)cc1, which growth is on record?
Answer: 18.1% (inactive)

Question: With O=C(O)c1ccc2c3c(ncnc13)-c1ccccc1C2=O as the compound, how does the growth read?
Answer: 26.8% (inactive)

Question: How did the growth turn out when COc1cc(NS(C)(=O)=O)ccc1Nc1c2ccccc2nc2ccccc12 was run?
Answer: 29.4% [2.5 µM] (inactive)

Question: Which growth does the source give for O=C(Nc1ccccc1)c1cc(Cl)ccc1O here?
Answer: 64.1% (inactive)

Question: For CN(C)c1ccc(/C=N/N=C(\C#N)[S][Sn]([Cl])([c]2ccccc2)[c]2ccccc2)cc1, which growth is on record?
Answer: -30.6% (active)

Question: For CC(=O)Nc1cccc2cc(O)ccc12, which growth is on record?
Answer: 112% (inactive) and 107% (inactive) and 99.9% (inactive)

Question: With C=C(Cl)C(=NC(C)(C)C)Nc1ccccc1C as the compound, how does the growth read?
Answer: 101% (inactive)

Same assay, conditions: 100 µM

Question: How did the growth turn out when COc1ccc(-c2cscc2N)cc1 was run?
Answer: 63.9% (inactive)

Question: Which growth does the source give for CN(C)C(=O)c1ccc(SC(=S)NCc2ccccc2)cc1 here?
Answer: -35.1% (active)
